Assay outcomes as filed in PubChem.
This is a sample that favours compounds with a hit; in the whole collection about 8% have one here.
HT1080 IDH1KD tx – kills HT-1080 cells with IDH1 knockdown; HT-1080 IDH1 knockdown viability, ATP luminescence, 48 h; Potency, µM (series often up to 46.1 µM), actives largely listed as cytotoxic; actives 2% (n = 360,000); AID 686971
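After a 2 h attachment period, IDH1KD HT-1080 cells took pin-transferred compound for 48 h at 37 °C; ATP-based luminescence after 10 min room-temperature reagent incubation reported viability.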
MCF10A rerep – DNA re-replication induction in MCF 10a cells; MCF 10A DNA re-replication, Hoechst nuclear intensity, 48 h; AID 624296; Potency, µM (titrated, usually from 46.1 µM), usual class: activators; actives 2.9% (n = 350,000); note: nearly all actives have a fitted effect of over 50% in size
HT1080NT lethal – kills 2HG-producing HT-1080-NT fibrosarcoma cells; HT-1080-NT fibrosarcoma viability, CellTiter-Glo ATP luminescence, 48 h; Potency, µM (highest dose often 46.1 µM), hits mostly cytotoxic; actives 1.6% (n = 360,000); AID 686970;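 note: NT is the 2HG producing partner of a matched IDH1 knockdown line; nearly all actives have a fitted effect of over 55% in size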
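HT-1080-NT; 750 cells/well; 5% FBS RPMI; 48 h compound, 37 degrees C; CellTiter-Glo luminescence; curve fitting and curve-class assignment.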
SW480 rerep – inducers of DNA re-replication in SW480 colon cancer cells. actives 1.8% (n = 340,000). Potency, µM (doses to about 46.1 µM), hits mostly activators. AID 624297. SW480 DNA re-replication, Hoechst DNA content imaging, 48 h; note: nearly all actives have a fitted effect of over 55% in size
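DNA re-replication was detected as more nuclei of elevated Hoechst intensity after 48 hr exposure to compound (23 nL pinned per well of 250 cells).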
KB-V1 MDR tox – kills drug-selected multidrug resistant KB-V1 cells; KB-V1 MDR cells viability, CellTiter-Glo, 72 h; Potency, µM (highest dose often 46.1 µM), hits mostly cytotoxic; actives 3.4% (n = 400,000); note: nearly all actives have a fitted effect of over 60% in size
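Following 72 h at 37 degrees C with compound, KB-V1 cell viability was read by CellTiter-Glo luminescence, medium being phenol-red-free DMEM plus 10% FBS; concentration-response parameters came from normalized, curve-fitted qHTS data.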
KB-3-1 tox – kills parental KB-3-1 adenocarcinoma cells; Potency, µM (highest dose often 46.1 µM), actives largely listed as cytotoxic; actives 1.4% (n = 400,000); KB-3-1 viability, CellTiter-Glo ATP luminescence, 72 h; note: nearly all actives have a fitted effect of over 60% in size
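Cytotoxicity in the drug-sensitive parental line KB-3-1 was scored as loss of CellTiter-Glo luminescence following 72 h incubation with compound. Values come from curve fitting of normalized concentration-response data.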
A number is an active result; ! = repeats disagree; [ ] = another dose, or the depositor's remark. Calls come from the whole dose curve; as a rule, active = well fitted curve in the direction sought with a large enough effect; inconclusive = small, poorly fitted or top-dose-only effect, or another doubt; inactive = no such curve, though single readings can be large; an effect the other way counts as inactive or inconclusive.

Results for Cc1cc[n+](CC(=O)c2ccc(NC(=O)c3ccccc3)cc2)c2ccccc12 ?
HT1080 IDH1KD tx: inactive; MCF10A rerep: inconclusive; HT1080NT lethal: inconclusive; SW480 rerep: inactive; KB-V1 MDR tox: inactive; KB-3-1 tox: 10µM

How did Cc1ccc(C(=O)NC(=S)Nc2ccc(S(=O)(=O)N3CCN(C)CC3)cc2)cc1 do in these assays?
HT1080 IDH1KD tx: inactive; MCF10A rerep: inactive; HT1080NT lethal: inactive; SW480 rerep: inactive; KB-V1 MDR tox: 23µM; KB-3-1 tox: inactive

What do the screens show for `CN(Cc1ccccc1)C(=O)c1ccc2c(c1)N(Cc1ccc(Cl)cc1)C(=O)c1ccccc1S2=O` (configuration not stated)?
KB-V1 MDR tox: inconclusive; KB-3-1 tox: 16µM

Results for CCOC(=O)c1nn(-c2cccc(Cl)c2)c2nc(Nc3ccccc3)cc(=O)n12 ?
HT1080 IDH1KD tx: inactive; MCF10A rerep: inconclusive; HT1080NT lethal: inactive; SW480 rerep: inactive; KB-V1 MDR tox: inactive; KB-3-1 tox: inactive

How did c1ccc(CCn2nnnc2C(c2cccnc2)N2CCN(c3ccccc3)CC2)cc1 (configuration not stated) do in these assays?
HT1080 IDH1KD tx: inactive; MCF10A rerep: inconclusive; HT1080NT lethal: inactive; SW480 rerep: inactive; KB-V1 MDR tox: 10µM; KB-3-1 tox: inactive

How did CCCCn1nc(C(=O)Nc2ccccc2N2CCCC2)c2ccccc2c1=O do in these assays?
HT1080 IDH1KD tx: inactive; MCF10A rerep: inconclusive; HT1080NT lethal: inactive; SW480 rerep: inactive; KB-V1 MDR tox: 3.7µM; KB-3-1 tox: inactive

Results for CSc1cccc(NC(=O)CN(c2cccc(C)c2)S(C)(=O)=O)c1 ?
HT1080 IDH1KD tx: inactive; MCF10A rerep: inactive; HT1080NT lethal: inactive; SW480 rerep: inactive; KB-V1 MDR tox: inactive; KB-3-1 tox: inactive

What do the screens show for `CCOc1ccc(S(=O)(=O)N2CCN(c3ccc(C)cc3C)CC2)cc1`?
HT1080 IDH1KD tx: inactive; MCF10A rerep: inactive; HT1080NT lethal: inactive; SW480 rerep: inactive; KB-V1 MDR tox: inactive; KB-3-1 tox: inactive

How did Cc1cccc(NS(=O)(=O)c2ccc(C(=O)NCC(c3ccccc3)N(C)C)cc2)c1C (configuration not stated) do in these assays?
HT1080 IDH1KD tx: inconclusive; MCF10A rerep: inconclusive; HT1080NT lethal: inconclusive; SW480 rerep: inconclusive; KB-V1 MDR tox: inactive; KB-3-1 tox: inactive

How did O=C(Nc1ccc(S(=O)(=O)N2CCOCC2)cc1)c1cc([N+](=O)[O-])ccc1Cl do in these assays?
HT1080 IDH1KD tx: inconclusive; MCF10A rerep: inactive; HT1080NT lethal: inconclusive; SW480 rerep: inactive; KB-V1 MDR tox: inactive; KB-3-1 tox: inconclusive

What do the screens show for `CCN(CC(=O)NCc1cccs1)C(=O)COc1ccc(C(N)=O)cc1`?
HT1080 IDH1KD tx: inactive; MCF10A rerep: inactive; HT1080NT lethal: inactive; SW480 rerep: inactive; KB-V1 MDR tox: inactive; KB-3-1 tox: inactive

How did COc1ccc(-c2cn3c(C)c(C(=O)Nc4cccc(C)n4)sc3n2)cc1 do in these assays?
HT1080 IDH1KD tx: inactive; MCF10A rerep: inconclusive; HT1080NT lethal: inactive; SW480 rerep: inactive; KB-V1 MDR tox: 20.6µM; KB-3-1 tox: inactive

What do the screens show for `CCOCc1c(C(=O)NC2=Nc3ccccc3NC(CC)=C2C(=O)OCC)oc2ccccc12`?
HT1080 IDH1KD tx: inconclusive; MCF10A rerep: 10µM; HT1080NT lethal: inconclusive; SW480 rerep: 21µM; KB-V1 MDR tox: inconclusive; KB-3-1 tox: inconclusive

How did O=C1c2ccccc2NC(c2cc(Cl)cc(Cl)c2O)N1Cc1cccnc1 (configuration not stated) do in these assays?
HT1080 IDH1KD tx: inactive; MCF10A rerep: inactive; HT1080NT lethal: inactive; SW480 rerep: inactive; KB-V1 MDR tox: inactive; KB-3-1 tox: inactive

What do the screens show for `O=C(Nc1cc(Sc2nc3ccccc3s2)cc([N+](=O)[O-])c1)c1cccc(F)c1F`?
HT1080 IDH1KD tx: inactive; MCF10A rerep: inactive; HT1080NT lethal: inactive; SW480 rerep: inactive; KB-V1 MDR tox: inconclusive; KB-3-1 tox: inconclusive

Results for Cc1ccc(N2C(=O)C3C4C=CC(CNC(=S)Nc5ccc(F)cc5)(O4)C3C2=O)cc1 (configuration not stated) ?
HT1080 IDH1KD tx: inactive; MCF10A rerep: inconclusive; HT1080NT lethal: inactive; SW480 rerep: inconclusive; KB-V1 MDR tox: inactive; KB-3-1 tox: inactive

Results for O=C(CCC(=O)N1CCN(S(=O)(=O)c2ccc(Cl)cc2)CC1)Nc1ccc2ccccc2c1 ?
HT1080 IDH1KD tx: inactive; MCF10A rerep: inactive; HT1080NT lethal: inactive; SW480 rerep: inactive; KB-V1 MDR tox: inactive; KB-3-1 tox: inactive

What do the screens show for `c1ccc(COc2ncnc3c2ncn3CCCNCC(c2ccccc2)c2ccccc2)cc1`?
HT1080 IDH1KD tx: inconclusive; HT1080NT lethal: 16µM; KB-V1 MDR tox: inconclusive; KB-3-1 tox: inconclusive

How did Cc1ccc(OCC(=O)Nc2cccc(S(=O)(=O)NC3=NCCCCC3)c2)cc1C do in these assays?
HT1080 IDH1KD tx: inactive; MCF10A rerep: inactive; HT1080NT lethal: inactive; SW480 rerep: inactive; KB-V1 MDR tox: inactive; KB-3-1 tox: inactive

How did CCc1nnc(NC(=O)CSc2nnc(-c3cccnc3)n2CCc2ccccc2)s1 do in these assays?
HT1080 IDH1KD tx: inactive; MCF10A rerep: inactive; HT1080NT lethal: inactive; SW480 rerep: inactive; KB-V1 MDR tox: inactive; KB-3-1 tox: inactive

Results for CCCCn1c(SCC(=O)Nc2cc(C)on2)nnc1-c1ccncc1 ?
HT1080 IDH1KD tx: inactive; MCF10A rerep: inactive; HT1080NT lethal: inactive; SW480 rerep: inactive; KB-V1 MDR tox: inactive; KB-3-1 tox: inactive

What do the screens show for `COc1ccc([C@@H]2CC=C(C(=O)O)[C@H](c3ccccc3)N2S(=O)(=O)c2ccc(C)cc2)cc1OC`?
HT1080 IDH1KD tx: inactive; MCF10A rerep: inconclusive; HT1080NT lethal: inactive; SW480 rerep: inactive; KB-V1 MDR tox: inactive; KB-3-1 tox: inactive

Results for FC(F)(F)c1ccccc1Cc1c(-c2ccccc2)nc2ccc(Cl)cn12 ?
HT1080 IDH1KD tx: inactive; HT1080NT lethal: inactive; KB-V1 MDR tox: inactive; KB-3-1 tox: inactive

Results for N#C/C(C(=O)NCc1ccco1)=C1/SC=C(c2ccccc2)N1c1ccccc1 ?
HT1080 IDH1KD tx: inactive; MCF10A rerep: inconclusive; HT1080NT lethal: inactive; SW480 rerep: 29µM; KB-V1 MDR tox: inactive; KB-3-1 tox: inactive

How did Cc1cccc(NC(=O)CSc2nc(=O)n3ccccc3n2)c1C do in these assays?
HT1080 IDH1KD tx: inactive; MCF10A rerep: inactive; HT1080NT lethal: inactive; SW480 rerep: inactive; KB-V1 MDR tox: inactive; KB-3-1 tox: inactive

Results for CCN(CC)c1ccc(/C=N/NC(=O)c2ccccn2)cc1 ?
HT1080 IDH1KD tx: inconclusive; MCF10A rerep: inconclusive; HT1080NT lethal: inactive; SW480 rerep: inconclusive; KB-V1 MDR tox: inconclusive; KB-3-1 tox: inconclusive

How did Cc1ccc2cccnc2c1NC(=S)NC(=O)c1ccccc1 do in these assays?
HT1080 IDH1KD tx: inconclusive; MCF10A rerep: inactive; HT1080NT lethal: 11µM; SW480 rerep: inactive; KB-V1 MDR tox: 15µM; KB-3-1 tox: inactive
